Screening results: PubChem BioAssay, National Center for Advancing Translational Sciences (NCATS)
A selection: hits, their analogues and other compounds. The true share with any hit is near 11%.
AMA1 RON2 block: inhibitors of Plasmodium falciparum AMA1-RON2 interaction; AlphaScreen AMA1-biotinylated RON2 peptide binding; Potency, µM (series often up to 58.2 µM), for inactives: at the highest dose activity change, negative = inhibition, most hits filed as inhibitors; actives 0.2% (n = 360,000); AID 720542;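 note: 0% = vehicle wells and -100% = peptide control; nearly all actives have a fitted effect of over 45% in size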
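AMA1 (3D7) with his tag at 25 nM final met compounds first, then biotinylated RON2 peptide at 25 nM; detection used donor plus acceptor beads, 10 µg/mL apiece, read by AlphaScreen after 30 min at room temperature.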
HCV inh: inhibitors of hepatitis C virus infection; Huh7.5.1 HCVcc-Cre infection, luciferase reporter, 44 h; Potency, µM (top dose mostly 41.8 µM), for inactives: at the highest dose activity change, negative = inhibition, usual class: inhibitors; actives 3.4% (n = 340,000); AID 651820
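HCVcc-Cre virus at an moi near 0.5 was added right after compound to cells cultured 4 h from seeding (1,000 cells/well). Luciferase activity was determined 44 h later, 15 min after substrate addition at RT.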
Pf growth 96h: P. falciparum growth inhibition at 96 hour, primary screen for plastid delayed-death inhibitors | P. falciparum luciferase reporter growth, 96 h | Potency, µM (top dose mostly 28.7 µM), inactives show at the top dose activity change, negative = inhibition, usual class: inhibitors | actives 6.9% (n = 320,000) | AID 504834
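Two parasite generations (96 h, 37 C, 5% CO2) of compound exposure in infected erythrocytes (0.05% parasitemia, 2% hematocrit). Luciferase-reporter P. falciparum; decreased luminescence indicates inhibited growth, aimed at apicoplast-acting delayed death.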
Pf growth 48h: P. falciparum growth inhibition at 48 hours (one generation). AID 504832. P. falciparum luciferase growth in erythrocytes, 48 h. Potency, µM (highest dose often 28.7 µM), without a hit: at the highest dose activity change, negative = inhibition, actives largely listed as inhibitors. actives 5.9% (n = 310,000)
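Compounds are pin-transferred into medium, infected erythrocytes (2% hematocrit, 0.1% parasitemia final) are added, and plates sit one parasite generation at 37 C in 5% CO2. Detection reagent is then added and luminescence measured.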
Active calls of the source: *; ? = inconclusive; / = no result shown; [ ] = another dose, or the depositor's remark. Calls come from the whole dose curve; as a rule, active = well fitted curve in the direction sought with a large enough effect; inconclusive = small, poorly fitted or top-dose-only effect, or another doubt; inactive = no such curve, though single readings can be large; an effect the other way counts as inactive or inconclusive. Unless noted, % is set by controls: 0 for no effect and ±100 for the full control effect; potency is the fitted concentration of half-maximal effect.

SMILES	AMA1 RON2 block	HCV inh	Pf growth 96h	Pf growth 48h
CCOC(=O)c1c(-c2ccccc2)nnn1-c1nc(OCC)nc(N2CCCCC2)n1	-1.6%	6.31µM*	33.9%	?
CSc1ccccc1C(=O)NCC(c1ccco1)N1CCCCC1 (centres undefined)	6.5%	11.5%	?	-12.4%
CC(=O)Nc1nonc1-c1nc2ccccc2n1Cc1ccccc1	18.7%	?	/	11.7µM*
CCN1CCN(C(=O)C2CCC(=O)N(Cc3cccc(C(F)(F)F)c3)C2)CC1 (centres undefined)	9.9%	5.6%	?	-10.6%
CC(Oc1ccc(Br)cc1)C(=O)NCC(c1cccs1)N1CCOCC1 (centres undefined)	35.0%	2.8%	-0.3%	?
O=C(N/N=C/c1ccc(F)cc1)c1cccc(NC(=O)c2ccc(F)cc2)c1	-6.6%	-19.4%	?	?
O=C(OCc1cn([C@@H]2C[C@H](c3ccccc3)N(C(=O)C3CCCCC3)C[C@H]2O)nn1)c1ccccc1	-1.1%	/	/	/
COc1cccc(CNC(=O)c2nnn(CC(=O)Nc3ccc(Br)cc3)c2N)c1	-2.7%	?	19.0%	14.7%
CCCC(=O)Nc1cc(S(=O)(=O)N(CC)CC)ccc1Cl	24.9%[2.32 µM]	-10.9%	?	-27.4%
CCNC(=O)c1ccc(-n2nc(C)cc2-c2ccccc2)cc1	-0.4%	-22.6%	1.47µM*	?
CCCC/C=C/C(NC(=O)c1ccc(-c2ccccc2)cc1)c1ccccc1 (centres undefined)	-0.8%	11.4%	/	/
Cc1cccc(OCCC(=O)Nc2ccc(C)c(S(=O)(=O)N3CCCCC3)c2)c1	-4.3%[11.6 µM]	3.16µM*	?	-14.9%
CN(Cc1nc(Cc2cccc(F)c2)no1)CC1CCOCC1	3.3%	10.1%	14.7µM*	2.0%
CCn1c(SCC(=O)N(C)CC(=O)Nc2cccc(OC)c2)nnc1-c1ccco1	23.8%	9.5%	0.2%	-10.0%
O=C(Nc1ccccc1Br)C1CC(=O)N(c2ccc3c(c2)OCCO3)C1 (centres undefined)	-1.2%	11.3%	?	?
NC(=S)NN=Cc1nccc2c(N)cccc12	-60.3%	/	/	/
Nc1ccccc1-[n+]1c(-c2ccccc2)cc(-c2ccccc2)cc1-c1ccccc1	0.8%	-6.1%	2.08µM*	4.65µM*
O=[N+]([O-])c1cccc(-c2ccc(C(=S)N3CCOCC3)o2)c1	?	-29.8%	?	186.1%
COc1ccc2nc(C)cc(N3CCN(S(=O)(=O)c4ccccc4F)CC3)c2c1	-2.9%	7.08µM*	9.28µM*	?
CCC1=C[C@@H]2CN(C1)Cc1c([nH]c3ccccc13)[C@@](C(=O)OC)(c1cc3c(cc1OC)N(C)[C@@H]1[C@@](O)(C(=O)OC)[C@H](OC(C)=O)[C@]4(CC)C=CCN5CC[C@]31[C@@H]54)C2	/	/	0.849µM*	0.477µM*
Cc1cc(C)c(C#N)c(N2CCOCC2)n1	1.1%	8.4%	?	15.3%
COC(=O)N1C(=O)[C@@](c2ccccc2)(C2CCCCC2)N1C(=O)OC	0.4%	9.1%	46.0%	39.1%
Cc1ccccc1C(=O)NC1CCN(C(=O)Nc2ccccc2Cl)CC1	0.0%	-18.3%	-17.7%	35.3%
O=C1N(c2ccccc2C(F)(F)F)O[C@@]1(c1ccccc1)C1CCCC1	39.7%	-17.5%	0.828µM*	0.738µM*
CC(C)n1c(NCc2cc(Cl)ccc2O)nc2ccccc21	-16.3%	?	26.2%	/
SMILES	AMA1 RON2 block	HCV inh	Pf growth 96h	Pf growth 48h
Cc1ncc(CN2CCN(C(C)C)C(CCO)C2)s1 (centres undefined)	24.1%	21.2%	-23.9%	29.6%
O=C(Nc1ccc(Cl)cc1)N1CCC(CO)(Cc2ccccc2)CC1	5.9%	?	2.62µM*	-9.1%
C[n+]1c2cc(N)ccc2cc2ccc(N)cc21	-6.3%	1.41µM*	0.0338µM*	0.0478µM*
Cc1ccc(S(=O)(=O)N(C)C[C@@H]2Oc3ccc(NC(=O)CCC(F)(F)F)cc3CC(=O)N([C@@H](C)CO)C[C@@H]2C)cc1	4.5%	?	/	/
CCOC(=O)c1[nH]c(C)c(C(=O)OCc2ccc(C)cc2)c1C	-10.6%	?	34.1%	14.5%
CC(=O)Nc1ccc(-c2csc(NC(=O)CC(NC(C)=O)c3ccccc3)n2)cc1 (centres undefined)	3.7%	-9.4%	?	?
CC/C(=N\NC(=O)c1ccc2c(c1)OCO2)C12CC3CC(CC(C3)C1)C2	32.6%	14.9%	/	33.9%
CC(=O)C1=C(C)NC(SCc2ccc(C#N)cc2)=C(C#N)C1c1ccco1 (centres undefined)	34.7%	?	0.0%	-1.8%
Cc1ccc(C)n1-n1cnc2sc(-c3ccccc3)cc2c1=O	?	22.4µM*	-4.2%	?
Cc1cc(C(=O)N2CCC2(C)C(=O)O)nn1C(C)(C)C (centres undefined)	5.1%	/	/	/
N#C/C(=C\c1cc(O)c(O)c(O)c1)C(N)=O	?	16.9%	?	10.4µM*
COC(=O)C1=C(c2ccc(F)cc2OCc2ccccc2)C[C@@H]2CC[C@H]1N2C(=O)NCc1ccccc1C(F)(F)F	-1.8%	-9.3%	?	5.22µM*
COc1ccccc1NC(=O)CNc1ccc(F)c(Cl)c1	-6.6%	10.7%	14.7µM*	?
COc1ccccc1N/C(N)=N/c1nc(CSc2ccc(C)cc2)cc(=O)[nH]1	36.1%	?	?	0.0%
Nc1cc(=O)[nH]c(SCC(=O)N2CCCC2)n1	-1.3%	15.5%	/	/
O=c1n(-c2ccccc2)c(=O)n2n1CC(O)C2	-11.4%	23.5%	-15.0%	-0.8%
Cn1cc(C2CC(c3ccccc3)=NN2C(=O)c2ccccc2)c2ccccc21 (centres undefined)	-6.7%	?	8.28µM*	8.28µM*
Cc1ncc(CO)c(/C=N/NC(=O)c2ccc(O)cc2)c1O	38.7%	-15.0%	?	2.08µM*
COc1ccccc1C(CNC(=O)CCNC(=O)c1ccccc1Cl)N1CCCC1 (centres undefined)	9.3%	10.6%	0.1%	?
CCOC(=O)CC1C(=O)NCCN1C(=O)c1cc2c(=O)n3cccc(C)c3nc2s1 (centres undefined)	1.8%	11.8%	?	/
O=C(Nc1ccc2c(c1)CCCN2C(=O)c1cccs1)c1ccccc1	0.0%	31.6µM*	-23.7%	-8.2%
Cn1cc(/C=N/n2cnc3scc(-c4ccccc4)c3c2=O)c2ccccc21	-5.6%	6.31µM*	3.29µM*	-11.3%
CCOc1cc(NC(=S)NCCc2ccccc2)c(OCC)cc1NC(C)=O	-7.5%	16.4%	4.4%	-6.6%
CC(=O)Nc1ccc2c(c1)C(C)(C)C(C)N2C (centres undefined)	-2.8%	-20.3%	10.4µM*	-7.8%
COc1cc(OC)c(-c2nc3c[n+](CC(=O)c4ccccc4)ccc3n2C)cc1OC	8.7%	17.0%	?	1.85µM*
Cc1nnc(NC(=O)CCn2c(=O)oc3ccccc32)s1	12.3%	-5.3%	46.6%	9.2%
COc1cccc(/C=N/n2c(C3CCCCC3)n[nH]c2=S)c1	91.6%	-17.3%	13.6%	/
Fc1ccc(-n2nnnc2-c2cnc(-c3cccs3)nc2C(F)(F)F)cc1	-0.5%	10µM*	5.22µM*	?
CCCCN(c1ccccc1)S(=O)(=O)c1cccc(C(=O)Nc2c(C)n(C)n(-c3ccccc3)c2=O)c1	-11.4%[11.6 µM]	0.2%	/	/
CC(=O)c1c(C)[nH]c(C(=O)OCc2ccccc2F)c1C	-6.1%	17.8µM*	207.9%	222.9%
